IL-2 act – IL-2 activation | hit rate 0.065% among 360,000 | IL-2 activation reporter assay, cell-based qHTS; stimulated with anti-CD3/CD4/CD28 beads; in transgenic mouse T cells | AID 652025 | activation, % (series mostly up to about 46 µM); in the data active means activation above about 50%; inconclusive means mostly about 30% to 49%
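Quantitative HTS in unstimulated transgenic mouse T cells, with memory T cells as non-tolerant control and PMA/ionomycin as tolerance-bypass control. Compound pretreatment lasted 60 minutes before 18 h bead stimulation; EGFP/DsRed fluorescence read.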
a7 integrin act – integrin-mediated muscular dystrophy alleviation activation. alpha7betagal myoblasts, beta-gal FDG fluorescence, 48 h. Potency, µM (top dose mostly 38.3 µM), hits mostly activators. hit rate 0.064% among 350,000. AID 624291; further: nearly all actives have a fitted effect of over 60% in size
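Alpha7betagal+/- myoblasts (passage 13) were plated 16-24 hr, then exposed to compounds (1:260 dilution of DMSO stock) for 48 hours at 37C. After MPER lysis, β-galactosidase reporter activity was read as FDG fluorescence (ex 480/em 540) after 30 minutes.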
Nrf2 ARE act – Nrf2 pathway activation | hit rate 0.31% among 410,000 | AID 624171 | Potency, µM (highest dose often 46.1 µM), hits mostly activators | AREc32 ARE-luciferase reporter (MCF7-derived line), luminescence, 24 h; further: nearly all actives have a fitted effect of over 65% in size
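ARE activation measured as luciferase luminescence (Steady-Glo, 30 min RT) in AREc32_Fluc cells after 24 hr compound exposure at 37 deg C, 5% CO2; cells seeded overnight at 1000/well in OPTI-MEM, 5% FBS.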
uPA generation – inhibitors of cell surface uPA generation | cell surface uPA generation assay, qHTS | Potency, µM (series often up to 38.3 µM), most hits filed as inhibitors | hit rate 0.31% among 330,000 | AID 540303; active means well fitted inhibition curve with a large enough effect; inconclusive means small, poorly fitted or top-dose-only effect; inactive means no such curve, though single readings can be large or run the other way; tested in mouse RAW 264.7 cells; further: nearly all actives have a fitted effect of over 55% in size
ALOX12 inh – blocks human arachidonate 12S-lipoxygenase; P18054; Potency, µM (series often up to 108 µM), actives largely listed as inhibitors; AID 1671190; hit rate 1.1% among 580,000; purified 12hLO, xylenol orange hydroperoxide absorbance
Target sequence (P18054 whole entry, looked up): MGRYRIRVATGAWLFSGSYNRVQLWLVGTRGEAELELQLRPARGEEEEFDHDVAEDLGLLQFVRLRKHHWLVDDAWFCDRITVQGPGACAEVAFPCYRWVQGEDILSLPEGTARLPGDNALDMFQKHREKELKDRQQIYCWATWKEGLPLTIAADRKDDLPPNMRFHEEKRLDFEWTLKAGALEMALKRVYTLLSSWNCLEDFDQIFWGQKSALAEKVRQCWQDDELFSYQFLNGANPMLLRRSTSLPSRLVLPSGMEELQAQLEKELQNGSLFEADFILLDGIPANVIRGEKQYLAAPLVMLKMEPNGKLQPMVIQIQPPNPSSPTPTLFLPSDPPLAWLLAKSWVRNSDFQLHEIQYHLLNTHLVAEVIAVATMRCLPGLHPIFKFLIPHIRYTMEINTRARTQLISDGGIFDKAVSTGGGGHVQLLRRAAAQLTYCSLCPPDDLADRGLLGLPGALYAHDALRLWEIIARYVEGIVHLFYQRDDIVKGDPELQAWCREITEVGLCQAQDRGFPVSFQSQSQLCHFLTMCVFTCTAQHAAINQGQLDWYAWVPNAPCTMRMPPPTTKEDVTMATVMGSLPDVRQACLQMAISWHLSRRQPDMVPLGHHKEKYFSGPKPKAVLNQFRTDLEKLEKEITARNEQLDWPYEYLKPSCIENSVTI
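Hydroperoxide product was detected by ferrous iron/xylenol orange as the 573 to 405 nm absorbance ratio. Arachidonic acid at 40 uM (final) was turned over for 30 min at room temperature by 150 nM human 12hLO, pH 7.0 Hepes buffer, after 15 min compound preincubation.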
A number is an active result; - = inactive; ? = inconclusive; . = not tested or not shown; ! = not confirmed by another sample; [ ] = another dose, or the depositor's remark. Shown are actives, neighbours in structure and some others; about 1.5% of the full set was active somewhere. Unless noted, the call rests on the fitted dose curve; in most records, active means well fitted curve in the direction sought with a large enough effect; inconclusive means small, poorly fitted or top-dose-only effect, or another doubt; inactive means no such curve, though single readings can be large; an effect the other way counts as inactive or inconclusive.

SMILES	IL-2 act	a7 integrin act	Nrf2 ARE act	uPA generation	ALOX12 inh
c1ccc(-c2csc(Nc3ccc4c(c3)OCO4)n2)cc1	-	.	-	.	3.5µM!
O=c1nc2s/c(=C\c3ccc(-c4ccccc4[N+](=O)[O-])o3)c(=O)n2nc1-c1ccccc1	-	-	-	-	11µM
Cc1ccc(S(=O)(=O)Nc2nc3ccccc3nc2Nc2cccc(C(=O)O)c2)c(C)c1	.	.	.	.	-
COc1ccccc1-n1cc2ccc([N+](=O)[O-])cc2n1	-	-	11µM	-	-
Cc1ccc(C(=O)/C=C/c2ccc(-c3ccccc3[N+](=O)[O-])o2)cc1	-	-	?	-	-
COc1ccc(CNC(C)c2ccccc2)cc1 (configuration not stated)	.	.	.	.	-
NNc1nc2ccc(Cl)cc2s1	-	-	-	-	7.1µM
O=C(O)c1ccccc1CC(CCc1ccccc1)C(=O)O (configuration not stated)	-	-	-	-	28µM
O=C(COc1ccccc1)Nc1ccc(-c2nnc3n2CCCC3)cc1	.	.	.	.	28µM
S=C(NCCc1ccccc1)N/N=C/c1ccccc1Cl	-	-	-	-	40µM
O=c1cc(N2CCOCC2)oc2c(-c3ccccc3F)nccc12	.	.	.	.	-
Cn1c2ccccc2c2cc(/C=N/NC(=O)c3cc(O)cc(O)c3)ccc21	-	-	-	-	?
Cc1ccc(S(=O)(=O)N[C@@H](Cc2ccccc2)C(=O)CCl)cc1	-	.	-	5.01µM	?
CCCOc1cccc(C(=O)NC(=S)Nc2cccc(C(F)(F)F)c2)c1	-	-	-	-	?
CCOC(=O)C(=NC1CCCCC1)NNc1cccc(C(F)(F)F)c1	-	-	-	-	50µM
Cc1[nH]c2ccccc2c1C(=O)CSc1ccc2c(c1)OCCCO2	.	.	.	.	25µM
COc1ccccc1/C=C/C=N/n1c(-c2cc(-c3ccccc3)n[nH]2)n[nH]c1=S	-	-	-	-	10µM
Cc1cccc(C)c1NC(=O)CCl	.	.	.	.	-
O=C(/C=C/c1cccs1)c1cc(Cl)ccc1O	-	-	14µM	-	-
CCc1ccccc1NC(=S)/N=C(\N)Nc1nc(C)c2cc(C)ccc2n1	-	-	-	?	35µM
Fc1ccc2nncc(SCc3ccccc3Cl)c2c1	-	-	5.6µM	-	-
COC(=O)c1ccsc1NC(=O)CCS(=O)(=O)c1ccccc1	-	-	12.6µM	?	-
CCCCN(C1CCS(=O)(=O)C1)S(=O)(=O)c1ccc(OC)c(C)c1 (configuration not stated)	.	.	.	.	-
CC(CCc1ccco1)NC(=O)c1ccccc1F (configuration not stated)	.	.	.	.	-
COc1ccc(C(=O)N2CCN(C(=O)c3nnn4c3COC(c3ccc(Cl)cc3)C4)CC2)cc1 (configuration not stated)	.	.	.	.	-
SMILES	IL-2 act	a7 integrin act	Nrf2 ARE act	uPA generation	ALOX12 inh
COc1ccccc1/C=C/C1(C(=O)NC2CCCC2)CC(=O)N1c1ccccc1 (configuration not stated)	-	-	-	2.8µM	-
CCCOc1ccc(/C=C(/C#N)c2nc3ccccc3[nH]2)c(OCCC)c1	.	.	.	.	-
COc1cc2sc3cc(NCc4ccc(C)o4)ccc3c(=O)c2cc1OC	-	-	?	12.6µM	?
CN(C)c1ccc(NC(=O)c2cccc(N(C)C)c2)cc1	.	.	.	.	-
O=C(/C=C/c1ccc(O)c(O)c1)c1ccc(S(=O)(=O)N2CCCCCC2)cc1	-	-	?	-	22µM
COc1ccccc1OCC(=O)N/N=C1/C=C(C)CC1	-	10µM	-	.	-
Cc1ccc(-c2cc(C(=O)N3CCCCC3)c3cc(Br)ccc3n2)o1	.	.	.	.	8.91µM
O=C(CCc1ncc(-c2ccc(F)cc2F)o1)NCc1ccc(OC(F)F)cc1	.	.	.	.	-
CNc1ccc(Br)cc(C(=O)/C=C/c2cccc(Cl)c2Cl)c1=O	-	-	7.9µM	?	6.3µM
CNC(=O)c1cnn2cc(C)ccc12	.	.	.	.	-
O=C(O)CN1C(=O)/C(=C\c2cc([N+](=O)[O-])ccc2OCc2ccccc2Cl)SC1=S	-	?	-	-	14µM
O=C(Cc1cccc(Cl)c1)N1CCCC(c2nn(-c3cccc(Cl)c3)c(=O)[nH]2)C1 (configuration not stated)	.	.	.	.	16µM
COCCCn1cc(CN2CC(N3CCN(Cc4cccc(C)c4)CC3)CS2(=O)=O)nn1 (configuration not stated)	-	.	-	.	11µM
N#C/C(=C/C=C/c1ccccc1)C(=O)NC1CC1	.	.	.	.	-
CC(=O)c1ccc2c(c1)Cc1ccccc1-2	.	.	.	.	-
Clc1ccccc1C1(c2ccnc(NCCc3cccnc3)n2)CCNCC1	.	.	.	.	20µM
CC(C)c1ccc(NC(=O)CSc2nc3ccccc3nc2N2CCCC2)cc1	-	-	-	-	6.31µM
O=C1ON=C(c2ccccc2)/C1=C/c1ccc(O)cc1	-	-	-	?	45µM
COc1ccc(C(=O)C(C)C(=O)c2ccc(OC)cc2)cc1	.	.	.	.	-
O=C(NS(=O)(=O)c1ccccc1)c1ccccc1	-	-	-	-	?
CCCCOc1cccc(C(=O)NC(=S)Nc2ccc(Cl)c(C(=O)O)c2)c1	-	-	-	-	5.62µM
O=C1ON=C(c2ccccc2)/C1=C/c1ccccc1	-	?	-	-	6.3µM
COc1ccc(-n2cnc(=S)[nH]c2=S)cc1	-	-	?	-	22µM
Nc1nccc(/C=C/c2ccc(Cl)cc2)n1	-	-	?	-	-
Fc1ccc2nc(Nc3ccccc3)sc2c1	-	-	?	-	-
SMILES	IL-2 act	a7 integrin act	Nrf2 ARE act	uPA generation	ALOX12 inh
CCc1ccccc1-n1c2c(cc(C#N)c1=O)C(=O)CC(c1ccccc1)C2 (configuration not stated)	.	.	.	.	-
CC(CCN1CCC(CN2C(=O)C(=O)NC[C@@H]2Cc2ccccc2)CC1)c1ccccc1 (some centres not stated)	-	-	-	-	39.8µM
Cc1ccc(-c2nnc(C3CN(C(=O)c4cc(C)nn4C)CC34CCOCC4)o2)cc1 (configuration not stated)	.	.	.	.	-
Cc1cccc(NC(=O)c2ccc[n+]([O-])c2)c1	.	.	.	.	-
N#CC(C#N)=Cc1ccc(-c2ccc(S(=O)(=O)N=C(N)N)cc2)o1	-	-	-[9.22 µM]	-	25µM
Brc1ccc2nc(-c3ccco3)c(Cc3ccsc3)n2c1	-	.	?	.	-
CCOC(=O)C(=NC(C)CC)NNc1ccc(Br)cc1 (configuration not stated)	-	-	-	-	28µM
O=C(Nc1ccc(-c2noc(-c3cccs3)n2)cc1)c1ccc(Br)o1	.	.	.	.	-
CCCCOc1ncnc2c1[nH]c1ccc(C)cc12	-	-	-	-	-
Cc1cc(C)n(CC2(Cn3cc(C4CCCNC4)nn3)CC2)n1 (configuration not stated)	.	.	.	.	14µM
CCN(CC(=O)Nc1ccccc1C(F)(F)F)C(=O)CCc1nc2sc3c(c2c(=O)[nH]1)CCCC3	-	-	-	-	?
CC(C)(CO)NC(=O)c1cc(C(C)(C)C)cc(C(C)(C)C)c1	.	.	.	.	-
Cc1cc(F)ccc1NC(=O)c1cc(-c2ccc[nH]2)n[nH]1	.	.	.	.	17.8µM
CN(C)CC1CCC/C(=C\c2ccc(OC(=O)c3ccc(Cl)cc3)cc2)C1=O (configuration not stated)	-	-	-	-	25.1µM
Cn1cc(S(=O)(=O)N2CCC(C(=O)Nc3ccc(OC(F)F)cc3)CC2)cc1C(N)=O	.	.	.	.	-
Cc1nc2c(c(C)c1CCC(=O)NCCN1CCN(C)CC1)c(=O)n(C)c(=O)n2C	.	.	.	.	-
Cc1cccc(-c2nc3cc(NC(=O)/C=C/c4ccco4)ccc3o2)c1	.	.	.	.	11.2µM
CCOC(=O)C1=C(CN(CCOC)Cc2ccco2)NC(=O)NC1c1ccc(C)cc1 (configuration not stated)	.	.	.	.	-

Compound activity (PubChem)
